ABHD5-PLIN5 inh – inhibitors of human ABHD5-perilipin-5 interaction. inhibition, % at 4 µM. Split G. princeps luciferase complementation, luminescence, 4 h. actives 0.78% (n = 360,000);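 active = inhibition above the mean inhibition across every tested compound plus 3 SD, cut at about 22% in these data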;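 note: 0% = DMSO only wells and the 100% control is not disclosed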
Target sequence (Q00G26 whole entry, looked up): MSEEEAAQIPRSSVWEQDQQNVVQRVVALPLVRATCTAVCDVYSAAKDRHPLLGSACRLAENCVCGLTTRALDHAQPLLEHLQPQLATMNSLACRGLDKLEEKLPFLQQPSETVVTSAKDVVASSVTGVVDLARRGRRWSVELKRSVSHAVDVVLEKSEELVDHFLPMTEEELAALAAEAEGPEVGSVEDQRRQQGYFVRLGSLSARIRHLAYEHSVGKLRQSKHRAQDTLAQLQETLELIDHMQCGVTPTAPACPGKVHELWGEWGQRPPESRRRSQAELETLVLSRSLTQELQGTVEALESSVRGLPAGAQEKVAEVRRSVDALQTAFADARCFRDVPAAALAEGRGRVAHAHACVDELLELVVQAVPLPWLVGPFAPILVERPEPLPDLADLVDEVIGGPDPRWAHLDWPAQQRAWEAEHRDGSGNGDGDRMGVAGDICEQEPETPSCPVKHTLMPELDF
Target sequence (Q8WTS1 whole entry, looked up): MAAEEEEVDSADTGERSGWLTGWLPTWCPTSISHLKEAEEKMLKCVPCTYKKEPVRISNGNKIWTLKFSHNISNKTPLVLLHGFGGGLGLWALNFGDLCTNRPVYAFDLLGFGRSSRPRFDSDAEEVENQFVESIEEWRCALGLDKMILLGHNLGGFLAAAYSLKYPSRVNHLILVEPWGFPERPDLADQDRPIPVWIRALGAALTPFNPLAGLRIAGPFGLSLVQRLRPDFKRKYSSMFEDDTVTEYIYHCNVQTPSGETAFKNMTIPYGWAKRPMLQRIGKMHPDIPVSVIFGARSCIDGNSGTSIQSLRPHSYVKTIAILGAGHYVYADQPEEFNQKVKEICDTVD
CF NFkB inh – inhibitors of cystic fibrosis induced NF-kB. KKLEB NF-kB-GFP reporter, PAF-induced, GFP fluorescence overnight. inhibition, % at 5 µM. actives 0.86% (n = 360,000). AID 588850;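 active = at least 50% inhibition at 5 µM, scaled per plate between neutral and stimulator controls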;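 note: PAF is a Pseudomonas aeruginosa culture filtrate used as stimulus; plate controls were PAF-stimulated DMSO wells for no effect and unstimulated DMSO wells for full effect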
TRPM1 prom inh – inhibitors of MITF-driven TRPM1 promoter in melanoma cells; SK-MEL-5 TRPM1 promoter luciferase, 24 h; inhibition, % at 12.5 µM; actives 0.83% (n = 330,000);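 active = mean inhibition across replicates of 60% or more, whatever share of single replicates reaches that level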
KKLEB cytotox – CF airway cell cytotoxicity counter-screen | AID 602141 | actives 0.36% (n = 360,000) | KKLEB CF airway cells viability, ATPlite luminescence, overnight; hits give low values; cells stimulated with P. aeruginosa culture filtrate | activity change (cytotoxicity), % at 5 µM;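 active = corrected activity change at or below -50% at 5 µM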
HIF-2a inh – inhibitors of HIF-2a; AID 624352; inhibition, % at 18.8 µM; actives 0.72% (n = 360,000); 786-0 RCC cells HIF-2a reporter, luciferase luminescence, overnight;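 active = inhibition of the luminescence signal of 40% or more relative to plate controls, in a single-dose primary screen at 18.75 µM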
Peg3 promoter – Peg3 promoter activity inhibition; HeLa PEG-Prom luciferase reporter, luminescence, overnight; AID 588405; inhibition, % at 20 µM; actives 1.7% (n = 360,000);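 active = inhibition of at least 50% at 20 µM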
CF NFkB inh conf – confirmation of cystic fibrosis induced NF-kB inhibitors; shares compounds with CF NFkB inh; KKLEB CF airway cells, PAF-induced NF-kB-GFP fluorescence, overnight; inhibition, % at 5 µM; actives 64% (n = 1,300); AID 602472; in the data active = inhibition above about 40%;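 note: stimulus PAF is a Pseudomonas aeruginosa filtrate and not platelet activating factor; plate controls were DMSO wells with stimulus for no effect and unstimulated DMSO wells for full effect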
* marks the source's active call; other numbers are inactive results; ! = not confirmed by another sample. Shown are actives, neighbours in structure and some others; about 3% of the full set was active somewhere.

`Cc1ccc2occ(/C=N/NC(=O)c3ccccc3Br)c(=O)c2c1` gave ABHD5-PLIN5 inh -2.9, CF NFkB inh 57.2*, TRPM1 prom inh -7.4, KKLEB cytotox 0.6, HIF-2a inh 34.0, Peg3 promoter 29.1 and CF NFkB inh conf 57.1*.
Screening CCc1ccc(-c2n[nH]nc2C2=CC(=O)C[C@H](c3ccc(F)cc3)C2)cc1 returned ABHD5-PLIN5 inh -2.7, CF NFkB inh 61.1*, KKLEB cytotox 1.3, HIF-2a inh 4.8, Peg3 promoter 36.0 and CF NFkB inh conf 39.7.
For CC(C)N(C(=O)[C@H]1C[C@H](CC(=O)NCc2cccc(C(F)(F)F)c2)C(=O)N2CCc3c([nH]c4ccc(Cl)cc34)[C@]12C)C(C)C the results were ABHD5-PLIN5 inh 3.9, CF NFkB inh 60.0*, TRPM1 prom inh 27.7, KKLEB cytotox -41.2, HIF-2a inh -16.2, Peg3 promoter 59.1* and CF NFkB inh conf 39.5.
For COc1ccc(C(=O)N2CCN(C)C(=O)[C@@H]2C)cc1OC1CCN(C(C)=O)CC1 the results were ABHD5-PLIN5 inh -2.3, CF NFkB inh 5.2, TRPM1 prom inh 4.9, KKLEB cytotox 11.9, HIF-2a inh 11.6 and Peg3 promoter 13.9.
For CSc1ccc(/C=N/n2c(C3CCCCC3)n[nH]c2=S)cc1 the results were ABHD5-PLIN5 inh -3.5, CF NFkB inh -0.5, TRPM1 prom inh -5.3, KKLEB cytotox 16.1, HIF-2a inh -4.6 and Peg3 promoter 3.5.
Screening CC(C)CNc1ncnc2c1sc1nc(N3CCOCC3)c3c(c12)CC(C)(C)OC3 returned ABHD5-PLIN5 inh -3.1, CF NFkB inh 35.2, TRPM1 prom inh -2.7, KKLEB cytotox -39.1, HIF-2a inh 7.4 and Peg3 promoter 15.7.
For O=C(OC1CCOC1=O)c1ccccc1C(=O)c1ccc(Cl)c([N+](=O)[O-])c1 (stereo not given) the results were ABHD5-PLIN5 inh 2.2, CF NFkB inh 71.9*, TRPM1 prom inh 3.3, KKLEB cytotox -11.6, HIF-2a inh -8.4, Peg3 promoter -2.2 and CF NFkB inh conf 51.5*.
Screening Cc1ccc(NC(=S)NC(=O)c2ccccc2)cc1NC(=S)NC(=O)c1ccccc1 returned ABHD5-PLIN5 inh -8.3, CF NFkB inh 64.4*, TRPM1 prom inh 17.5, KKLEB cytotox -26.8, HIF-2a inh -206.0, Peg3 promoter -52.5 and CF NFkB inh conf 26.8.
For O=C(CSc1nnc2ccccn12)NNC(=O)c1cccc(Cl)c1 the results were ABHD5-PLIN5 inh -1.8, CF NFkB inh 3.9, TRPM1 prom inh 0.0, KKLEB cytotox 1.8, HIF-2a inh 7.6 and Peg3 promoter 7.1.
For CC(C)[C@H](NC(=O)c1ccccc1Cl)C(=O)Nc1nc(-c2ccccn2)cs1 the results were ABHD5-PLIN5 inh -2.7, CF NFkB inh -15.1, TRPM1 prom inh 41.2, KKLEB cytotox -8.1, HIF-2a inh 21.2 and Peg3 promoter 35.3.
For Cc1onc(-c2ccccc2)c1C(=O)N1CCCSC1=Nc1ccccc1 the results were ABHD5-PLIN5 inh 9.9, CF NFkB inh 55.9*!, TRPM1 prom inh 0.4, KKLEB cytotox 2.3, HIF-2a inh 10.2, Peg3 promoter 4.7 and CF NFkB inh conf -17.0.
O=C(O)CC/C(=C\c1ccc(N2CCCC2)c([N+](=O)[O-])c1)c1nc2ccccc2s1 was read as ABHD5-PLIN5 inh -2.1, CF NFkB inh -1.6, TRPM1 prom inh 4.2, KKLEB cytotox -1.1, HIF-2a inh 2.8 and Peg3 promoter 5.2.
For CCC(CO)Oc1cc(NCc2cc(C)cc(C)c2)c2ncn(C(C)C)c2c1 (stereo not given) the results were ABHD5-PLIN5 inh 3.8, CF NFkB inh 67.3*, TRPM1 prom inh 1.8, KKLEB cytotox -3.5, HIF-2a inh 2.9, Peg3 promoter -20.0 and CF NFkB inh conf 23.7.
Screening COc1ccccc1Cc1c(-c2cccc(Br)c2)nc2c(C)cc(Br)cn12 returned ABHD5-PLIN5 inh -9.1, CF NFkB inh 55.1*, KKLEB cytotox -6.3, HIF-2a inh -173.0, Peg3 promoter -24.0 and CF NFkB inh conf 5.4.
CC1(Oc2cccc(F)c2)CCN(Cc2ccc(-c3ccccn3)cc2)C1 (stereo not given) was read as ABHD5-PLIN5 inh 1.4, CF NFkB inh -36.1, KKLEB cytotox 1.2, HIF-2a inh -8.7 and Peg3 promoter -18.5.
Screening CC1CCN(Cc2c(C(=O)N/N=C/c3ccc(C(C)(C)C)cc3)nnn2-c2nonc2N)CC1 returned ABHD5-PLIN5 inh -4.1, CF NFkB inh 52.9*, TRPM1 prom inh 22.9, KKLEB cytotox -41.0, HIF-2a inh 23.5, Peg3 promoter 106.1* and CF NFkB inh conf 62.5*.
COc1ccc(OC)c2sc(NC(=O)CCSc3ccccc3)nc12 was read as ABHD5-PLIN5 inh -9.4, CF NFkB inh 24.0, TRPM1 prom inh -5.1, KKLEB cytotox -1.1, HIF-2a inh 3.7 and Peg3 promoter 29.1.
`C#CCN1C(C)=CC(=O)[C@@H](O)[C@H]1c1ccccc1Br` gave ABHD5-PLIN5 inh -4.9, CF NFkB inh -2.3, TRPM1 prom inh 2.0, KKLEB cytotox 2.9, HIF-2a inh 13.7 and Peg3 promoter 0.8.
Screening CCOC(=O)c1c(C)[nH]c(C)c1C(=O)CSc1nc2ccccc2c(=O)n1-c1ccc(CC)cc1 returned ABHD5-PLIN5 inh -2.0, CF NFkB inh 55.9*, TRPM1 prom inh 12.4, KKLEB cytotox -19.1, HIF-2a inh -10.8, Peg3 promoter 44.2 and CF NFkB inh conf 36.7.
For CN(C)/C=C/C(=O)c1ccc2noc(-c3ccccc3)c2c1 the results were ABHD5-PLIN5 inh 5.4, CF NFkB inh 56.8*, TRPM1 prom inh -0.5, KKLEB cytotox -4.3, HIF-2a inh 8.0, Peg3 promoter 4.3 and CF NFkB inh conf 82.3*.
CCC(CO)Oc1cc(NCc2ccc(C)c(C)c2)c2ncn(C(C)C)c2c1 (stereo not given) was read as ABHD5-PLIN5 inh -5.9, CF NFkB inh 51.5*, TRPM1 prom inh 4.0, KKLEB cytotox -11.2, HIF-2a inh 7.4, Peg3 promoter 29.0 and CF NFkB inh conf 11.5.
For N#CCSc1nnc(-c2c[nH]c3ccccc23)o1 the results were ABHD5-PLIN5 inh -2.2, CF NFkB inh -27.8, TRPM1 prom inh -3.5, KKLEB cytotox 1.1, HIF-2a inh -48.8 and Peg3 promoter -33.8.
For CCOC(=O)CC1CCCCN1C(=O)CCCn1nnnc1CN1CCC(C)CC1 (stereo not given) the results were ABHD5-PLIN5 inh -2.4, CF NFkB inh 2.5, TRPM1 prom inh 1.2, KKLEB cytotox -14.1, HIF-2a inh -11.0 and Peg3 promoter -4.5.
Screening COc1cc(/C=C2\CC/C(=C\c3cc(OC)c(OC)c(OC)c3)C2=O)cc(OC)c1OC returned ABHD5-PLIN5 inh 2.8, CF NFkB inh -29.5, TRPM1 prom inh 20.5, KKLEB cytotox -4.5, HIF-2a inh 20.5 and Peg3 promoter -11.1.

High-throughput results (PubChem)
